# Data from the supplement of paper PMC8728848.
# The sample as a whole holds a higher share of the strongest signals than the screen did.
# B1: Pwp6 (Candida glabrata) (protein)
# chain: MGSSHHHHHHSSGLVPRGSHMASANLPKLTNICQIPDNVKKTSGFKGEIRRIGLFPPGGDYTYLLKFPSTGSTASDTISLTTKPQLSTSGWFPSLFGHTYFIKADLLVYMVAYFVPTETGEYTFKLVNSDDAAVMYVGNPSAFPCGSIDTWPEPRKEDINVCDKISASTKLYMEKGLAYPVRLVWYNGGGDGQFNAQFIDPSGTTHTDWNGYVWQYDACTDCDYK
# Columns and labels:
# Assay in all cases: glycan array binding signal (z-score within array); higher = stronger binding
# Conditions in all cases: glycan notation: IUPAC condensed, linker removed
# [1] = molecular target: Fuc(a1-2)Gal(b1-3)GalNAc(b1-4)[Neu5Ac(a2-3)]Gal(b1-4)Glc
# In short: (§1)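 The binding signal is a Z-score computed within each array. Data were drawn from 3228 arrays in the Consortium for Functional Glycomics database, restricted to those with a known protein sequence. Scores were averaged over arrays of the same protein sequence at different concentrations or buffers, and over linkers, and negative values can be taken as non-binding.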
# Fuc(a1-2)Gal(b1-4)GlcNAc = molecular target: Fuc(a1-2)Gal(b1-4)GlcNAc
# In short: as §1
# [2] = molecular target: Fuc(a1-2)Gal(b1-4)GlcNAc(b1-2)Man(a1-3)[Fuc(a1-2)Gal(b1-4)GlcNAc(b1-2)Man(a1-6)]Man(b1-4)GlcNAc(b1-4)[Fuc(a1-6)]GlcNAc
# In short: as §1
# [3] = molecular target: Fuc(a1-2)[Gal(a1-3)]Gal(b1-3)GlcNAc
# In short: as §1
# [4] = molecular target: Fuc(a1-2)[Gal(a1-3)]Gal(b1-3)GlcNAc(b1-6)GalNAc
# In short: as §1
# [5] = molecular target: Fuc(a1-2)[GalNAc(a1-3)]Gal(b1-4)GlcNAc(b1-2)Man
# In short: as §1
# [6] = molecular target: Fuc(a1-2)[GalNAc(a1-3)]Gal(b1-4)GlcNAc(b1-2)Man(a1-3)[Fuc(a1-2)[GalNAc(a1-3)]Gal(b1-4)GlcNAc(b1-2)Man(a1-6)]Man(b1-4)GlcNAc(b1-4)[Fuc(a1-6)]GlcNAc
# In short: as §1
# [7] = molecular target: Fuc(a1-3)[Gal(b1-4)]GlcNAc(b1-6)[Gal(b1-3)GlcNAc(b1-3)]Gal(b1-4)Glc
# In short: as §1
# [8] = molecular target: Gal(a1-3)Gal(b1-4)GlcNAc(b1-6)GalNAc
# In short: as §1
# Gal(b1-3)Gal(b1-4)GlcNAc = molecular target: Gal(b1-3)Gal(b1-4)GlcNAc
# In short: as §1
# [9] = molecular target: Gal(b1-3)GalNAc(b1-4)[Neu5Ac(a2-3)]Gal(b1-4)Glc
# In short: as §1
# Gal(b1-4)Glc = molecular target: Gal(b1-4)Glc
# In short: as §1
# [10] = molecular target: Gal(b1-4)GlcNAc(a1-6)Gal(b1-4)GlcNAc
# In short: as §1
# [11] = molecular target: Gal(b1-4)GlcNAc(b1-2)Man(a1-3)[Gal(b1-4)GlcNAc(b1-2)Man(a1-6)][Gal(b1-4)GlcNAc(b1-4)]Man(b1-4)GlcNAc(b1-4)[Fuc(a1-6)]GlcNAc
# In short: as §1
# [12] = molecular target: Gal(b1-4)GlcNAc(b1-2)Man(a1-6)[GlcNAc(b1-2)Man(a1-3)]Man(b1-4)GlcNAc(b1-4)GlcNAc
# In short: as §1
# [13] = molecular target: Gal(b1-4)GlcNAc(b1-3)Gal(b1-4)GlcNAc(b1-2)Man(a1-3)[Gal(b1-4)GlcNAc(b1-3)Gal(b1-4)GlcNAc(b1-2)Man(a1-6)]Man(b1-4)GlcNAc(b1-4)GlcNAc
# In short: as §1
# [14] = molecular target: Gal(b1-4)GlcNAc(b1-3)Gal(b1-4)GlcNAc(b1-2)[Gal(b1-4)GlcNAc(b1-3)Gal(b1-4)GlcNAc(b1-6)]Man(a1-6)[Gal(b1-4)GlcNAc(b1-3)Gal(b1-4)GlcNAc(b1-2)Man(a1-3)]Man(b1-4)GlcNAc(b1-4)[Fuc(a1-6)]GlcNAc
# In short: as §1
# [15] = molecular target: Gal(b1-4)GlcNAc(b1-3)Gal(b1-4)GlcNAc(b1-3)Gal(b1-4)GlcNAc(b1-3)Gal(b1-4)GlcNAc(b1-2)Man(a1-3)[Gal(b1-4)GlcNAc(b1-3)Gal(b1-4)GlcNAc(b1-3)Gal(b1-4)GlcNAc(b1-3)Gal(b1-4)GlcNAc(b1-2)Man(a1-6)]Man(b1-4)GlcNAc(b1-4)GlcNAc
# In short: as §1
# [16] = molecular target: Gal(b1-4)GlcNAc(b1-3)Gal(b1-4)GlcNAc(b1-3)Gal(b1-4)GlcNAc(b1-3)Gal(b1-4)GlcNAc(b1-2)Man(a1-3)[Gal(b1-4)GlcNAc(b1-3)Gal(b1-4)GlcNAc(b1-3)Gal(b1-4)GlcNAc(b1-3)Gal(b1-4)GlcNAc(b1-2)Man(a1-6)]Man(b1-4)GlcNAc(b1-4)[Fuc(a1-6)]GlcNAc
# In short: as §1
# [17] = molecular target: Gal(b1-4)GlcNAc(b1-3)Gal(b1-4)GlcNAc(b1-3)Gal(b1-4)GlcNAc(b1-3)Gal(b1-4)GlcNAc(b1-3)Gal(b1-4)GlcNAc(b1-2)Man(a1-3)[Gal(b1-4)GlcNAc(b1-3)Gal(b1-4)GlcNAc(b1-3)Gal(b1-4)GlcNAc(b1-3)Gal(b1-4)GlcNAc(b1-3)Gal(b1-4)GlcNAc(b1-2)Man(a1-6)]Man(b1-4)GlcNAc(b1-4)[Fuc(a1-6)]GlcNAc
# In short: as §1
binder,measurement,setting,value
B1,glycan array binding signal (z-score),[1],-0.318
same,glycan array binding signal (z-score),Fuc(a1-2)Gal(b1-4)GlcNAc,-0.848
same,glycan array binding signal (z-score),[2],0.09
same,glycan array binding signal (z-score),[3],-0.701
same,glycan array binding signal (z-score),[4],-0.097
same,glycan array binding signal (z-score),[5],-0.201
same,glycan array binding signal (z-score),[6],0.167
same,glycan array binding signal (z-score),[7],-0.265
same,glycan array binding signal (z-score),[8],0.221
same,glycan array binding signal (z-score),Gal(b1-3)Gal(b1-4)GlcNAc,-0.617
same,glycan array binding signal (z-score),[9],-0.134
same,glycan array binding signal (z-score),Gal(b1-4)Glc,-0.681
same,glycan array binding signal (z-score),[10],-0.631
same,glycan array binding signal (z-score),[11],-0.334
same,glycan array binding signal (z-score),[12],0.606
same,glycan array binding signal (z-score),[13],2.96
same,glycan array binding signal (z-score),[14],0.465
same,glycan array binding signal (z-score),[15],5.06
same,glycan array binding signal (z-score),[16],3.31
same,glycan array binding signal (z-score),[17],1.2
